CHRM1 PAM: potentiates human M1 receptor response to acetylcholine. AID 588819. activation, % at 3 µM. CHO-K1 hM1, Fluo-8 calcium fluorescence, ACh EC20; 0% = ACh EC20, 100% = maximal ACh. P11229. hit rate 0.088% among 360,000; in the data active = activation above about 19%, passing the limit was not always enough
Target sequence (P11229 whole entry, looked up): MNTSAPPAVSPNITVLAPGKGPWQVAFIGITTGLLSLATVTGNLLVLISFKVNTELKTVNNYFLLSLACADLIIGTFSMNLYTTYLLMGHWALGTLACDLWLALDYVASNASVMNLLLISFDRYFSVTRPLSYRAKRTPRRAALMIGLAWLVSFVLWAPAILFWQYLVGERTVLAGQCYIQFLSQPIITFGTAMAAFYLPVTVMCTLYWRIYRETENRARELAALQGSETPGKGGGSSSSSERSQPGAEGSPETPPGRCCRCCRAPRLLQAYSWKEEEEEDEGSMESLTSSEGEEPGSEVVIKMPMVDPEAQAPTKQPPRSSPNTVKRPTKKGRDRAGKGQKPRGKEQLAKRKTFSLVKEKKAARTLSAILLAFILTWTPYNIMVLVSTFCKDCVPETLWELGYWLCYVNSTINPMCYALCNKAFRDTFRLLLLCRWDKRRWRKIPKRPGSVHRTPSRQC
CHO-K1 Ca ag: counter-screen for M1 agonists: effect in parental CHO-K1 cells | Fluo-8 calcium fluorescence; scaled to maximal ATP response, vehicle zero | activation, % at 3 µM | hit rate 0.48% among 360,000; in the data active = activation above about 15%;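 note: untransfected CHO-K1 host cells lacking M1 receptor as counterscreen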
M1 ag: agonists of human M1 muscarinic receptor; hit rate 0.33% among 360,000; CHO-K1 hM1, Fluo-8 calcium fluorescence, agonist mode; 0% DMSO, 100% acetylcholine EC100; activation, % at 3 µM;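 active = activation above the run's mean compound activation plus 3 SD, cut at about 16% in these data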;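 note: peak over basal fluorescence ratio within a 140 s kinetic read after compound addition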
CHO-K1 Ca antag: nonselective inhibitor or artifact in parental CHO-K1 cells; inhibition, % at 3 µM; hit rate 0.6% among 360,000; AID 602250; ATP-induced calcium, Fluo-8 fluorescence;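 active = inhibition above a per-plate cutoff, the plate's mean sample inhibition plus 3 SD, cut at about 24% in these data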
CHRM1 antagonist: antagonists of human M1 muscarinic receptor; AID 588852; inhibition, % at 3 µM; CHO-K1 hM1, Fluo-8 calcium fluorescence, ACh EC80 antagonist; hit rate 1.3% among 360,000;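 active = percent inhibition above its own plate's cutoff, namely the mean of that plate's compound wells plus 3 SD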;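 note: peak over basal fluorescence ratio during 140 s after agonist addition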
M1 PAM parental: nonselective activator or artifact in parental CHO-K1 calcium assay. hit rate 0.02% among 360,000. ATP EC20, Fluo-8 calcium fluorescence; 0% at ATP EC20, 100% at ATP max. activation, % at 3 µM. AID 602247;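 active = activation above the run cutoff, the mean activation of all test compounds plus 3 SD, cut at about 40% in these data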;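 note: peak over basal fluorescence ratio in a 140 s read after ATP addition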
Large screens that a line does not name were inactive. This is a sample that favours compounds with a hit; in the whole collection about 2.3% have one here.

CCCCOc1ccc(C(=O)N2CCCC2C(=O)O)cc1 (stereo unspecified)	none
COc1ccc(Br)c(Cn2c(C)c(C(=O)NCCC#N)sc2=O)c1	none
C=CCC(O)(CCN1CCCCC1)c1ccccc1 (stereo unspecified)	CHRM1 antagonist 98
O=C(CN1C(=O)c2ccccc2S1(=O)=O)NCc1ccc(F)cc1	CHO-K1 Ca antag 62.6
COc1ccccc1C(=O)Nc1nc2ccccc2s1	CHRM1 antagonist 31
CCOC(=O)C1CCCN(Cc2ccc(OCC)cc2)C1 (stereo unspecified)	M1 ag 31
Cc1ccc(S(=O)(=O)N2CCCCC2)cc1NC(=O)COC(=O)Cc1cccc(C(F)(F)F)c1	none
NC(=O)c1ccc(NC(=O)COC(=O)CCC2CCCC2)cc1	none
COc1ccc(CN2C(=O)C(CC(=O)NC3CCCC3)CC(C(=O)N3CCOCC3)=C2C)cc1 (stereo unspecified)	CHO-K1 Ca antag 23.8
CCC(=O)NCCc1nc2cc(NC(=O)c3ccccc3Cl)ccc2n1C	CHRM1 PAM 29.5
O=S(=O)(Nc1ccc(S(=O)(=O)N2CCCC2)cc1)c1ccc(F)cc1	none
O=C(CNCc1cccs1)Nc1ccc(OC(F)(F)F)cc1	none
CCc1cc2ccc(C)cc2nc1SCC(=O)NC1CCCC1	none
CC(C)(C)c1ccc(C(=O)NNC(=O)CNC(=O)c2cccs2)cc1	none
COc1ccc(NC(=O)C(=O)NCC2CCCN2S(=O)(=O)c2cc(C)ccc2C)cc1 (stereo unspecified)	CHO-K1 Ca antag 52
C=CCN(C)CC/C=C1\c2ccccc2CSc2ccccc21	CHRM1 antagonist 91
COC(=O)c1[nH]c2ccccc2c1NC(=O)CN1CCCCCC1	none
Cc1ccc2oc(NC(=O)N3CCOCC3)cc(=O)c2c1	CHO-K1 Ca antag 31
Cc1ccc(NC(=O)C2C3/C=C\CCCCC32)cc1C (stereo unspecified)	none
COc1ccc(NC(=O)CN(C)C(=O)c2cccc(S(=O)(=O)N3CCN(Cc4ccccc4)CC3)c2)cc1	none
N#CC1=C(N)Oc2nc(-c3ccccc3)[nH]c2C1c1cccnc1 (stereo unspecified)	CHO-K1 Ca antag 32
CCCCN1C(=N)N([C@@H](CN2CCC[C@H]2CN2C(N)=NC[C@@H]2Cc2ccccc2)C(C)C)C[C@H]1Cc1ccccc1	CHRM1 antagonist 59
O=S(=O)(Nc1ccccc1O)c1ccc(Cl)nc1	none
COc1ccc(S(=O)(=O)N(C)C[C@@H]2OCc3cn(nn3)CCCC(=O)N([C@H](C)CO)C[C@H]2C)cc1	none
Cn1c(Oc2ccc(Cl)cc2)c(C=O)c2ccccc21	CHO-K1 Ca antag 27
COc1ccc(NC(=O)Nc2ccc(F)c(Cl)c2)cc1	none
Cc1ncc(CN2CCCC(C(=O)Nc3ccc(-c4cccc(F)c4)cc3)C2)n1C (stereo unspecified)	CHRM1 antagonist 32
Cn1c(=O)c2c(ncn2CC(=O)OCC(=O)NCc2ccccc2Cl)n(C)c1=O	none
COc1ccc(C(=O)N2CCC3(CC2)NCCc2[nH]cnc23)cc1	none
Cc1nc2ccccc2n1Cc1ccc(Br)cc1	CHO-K1 Ca antag 30.6
CCCCN1CC(COC)Oc2cccc(F)c2S1(=O)=O (stereo unspecified)	none
COc1cc2cc[n+](Cc3ccc([N+](=O)[O-])cc3)cc2cc1OC	none
CCCc1cc(Nc2ccccc2OCC)n2ncnc2n1	CHO-K1 Ca antag 28
Cc1oc(-c2cccc3ccccc23)nc1CN1CCN(c2ncnc3ccccc23)CC1	CHO-K1 Ca ag 23
Cc1ccc2c(c1)C1CN(C)CCC1N2C(=O)c1ccc(Cl)c(S(=O)(=O)N2CCOCC2)c1 (stereo unspecified)	CHRM1 antagonist 79
Cc1ccc(NC(=O)C2CCN(S(=O)(=O)c3cccc4nonc34)CC2)cc1	none

Compound activity (PubChem BioAssay)
